# About 490 (0.17%) of roughly 290,000 compounds were called active. The sample as a whole holds a higher share of actives than the screen did. A number with no mark means an inactive call. No stated cut-off is given here; in the data, active means inhibition above about 37%; inactive means the rest.
# Test: compounds displacing fluorescent DNA intercalator, primary screen, artefact control for HCV NS3 helicase inhibitor project, biochemical, FID fluorescence (AID 1845);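 further: 0% = vehicle and 100% = reference compound; higher means more ethidium bromide displaced from hairpin DNA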
# Details: DNA fluorescent intercalator displacement, at 7.9 µM, hits give high values
row,SMILES,inhibition
1,Cn1c(C(=O)N2CCC(C(=O)N3CCC4(CC3)OCCO4)CC2)cc2sccc21,-30.4%
2,COc1cccc(-c2nc3ccc(N4CCN(C)CC4)cc3[nH]2)c1,40.7% (active)
3,Cc1nc2ccc(N3CCN(C)CC3)cc2nc1C,7.94%
4,CCOC(=O)C1(CCc2ccccc2)CCN(Cc2ccco2)CC1,5.09%
5,CN1CCN(c2cc(N3CCNCC3)ccc2[N+](=O)[O-])CC1,14.7%
6,c1ccc(C2NCc3ccccc3-n3cccc32)cc1 (stereo not given),9.21%
7,CCOC(=O)C1(Cc2ccc(Cl)cc2)CCN(C(C)CCn2cccn2)CC1 (stereo not given),37.1% (active)
8,O=C(Cc1ccc(Cl)cc1)NCCN1CCN(C(=O)Cc2ccc(Cl)cc2)CC1,-26%
9,Cn1c(O)c(C(=Nc2ccc(F)cc2)c2ccccc2)c(=O)n(C)c1=O,1.2%
10,O=C(C1CC(=O)N(C2CCCC2)C1)N1CCC2(CC1)OCCO2 (stereo not given),-1.99%
